Screening data: PubChem, The Scripps Research Institute Molecular Screening Center
hcDAF-12 act = activators of H. contortus DAF-12 nuclear receptor. 1.4% of 370,000 active. activation, % at 6.8 µM. HEK293 hcDAF-12 lit1-tk-luc reporter, luminescence; 0% DMSO, 100% Δ7-dafachronic acid;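 active = activation above the mean of all tested compounds plus 3 SD, cut at about 5.5% in these data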
ssDAF-12 act = S. stercoralis DAF-12 activation, primary screen; HEK293 ssDAF-12/GRIP1 lit1-tk-luc reporter, luminescence; % of 3 µM dafachronic acid response; activation, % at 6.8 µM; 1% of 370,000 active; AID 652126;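 active = activation above the mean over all tested compounds plus 3 SD, cut at about 0.9% in these data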
DAX1 inh-1 = NR0B1 (DAX1) inhibition; HEK293 Gal4-DAX1 luciferase reporter, luminescence; inhibition, % at 6.75 µM; 0.99% of 340,000 active; AID 504766;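 active = inhibition above the mean over all tested compounds plus 3 SD, cut at about 4.2% in these data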;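 note: inhibition shows as a rise in luminescence from relieved DAX1 repression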
Target sequence (P51843 207-470 limits assumed): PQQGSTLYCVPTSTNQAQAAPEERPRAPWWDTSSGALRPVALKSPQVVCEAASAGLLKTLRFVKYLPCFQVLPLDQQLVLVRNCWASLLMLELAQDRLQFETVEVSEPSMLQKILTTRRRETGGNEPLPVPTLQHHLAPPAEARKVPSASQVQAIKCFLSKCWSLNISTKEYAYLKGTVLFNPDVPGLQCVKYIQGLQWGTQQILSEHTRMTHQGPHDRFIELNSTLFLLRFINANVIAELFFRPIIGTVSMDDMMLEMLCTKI
hgDAF-12 ag = hgDAF-12 agonism, primary luciferase screen; activation, % at 6.8 µM; HEK293 GAL4-hgDAF12 UAS-luciferase reporter, agonist luminescence; normalized to butyrate control; 1.8% of 370,000 active; AID 687014;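 active = activation above a cutoff set at the mean of all screened compounds plus 3 SD, cut at about 10% in these data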
DAX1 inh-2 = blocks DAX1 repression of SF-1 activated StAR promoter | 1.1% of 370,000 active | HEK293T StAR-luciferase reporter, SF-1/DAX-1 repression relief | inhibition, % at 6.8 µM;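 active = inhibition above the mean over all tested compounds plus 3 SD, cut at about 3.6% in these data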;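 note: higher inhibition means more luminescence from relief of DAX-1 repression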
SMARCA2 act = SMARCA2 function activation, primary screen; MG213 cells, MMTV-luciferase reporter, dexamethasone, overnight; 1% of 370,000 active; activation, % at 9.1 µM; in the data active = activation above about 7.8%
Of the large screens only hits and unclear results are named; the others gave an inactive call; ! = a repeat was not active. An excerpt weighted towards active compounds, which were near 4.8% of everything screened.

COC(=O)C1CN(Cc2ccc(C)cc2)CCS(=O)(=O)N1Cc1cn(Cc2ccc(F)cc2)nn1 (stereo not given)	none (no result: DAX1 inh-1)
Cc1noc(C)c1S(=O)(=O)N1CCCc2nc(-c3ccccc3)ccc21	none (no result: DAX1 inh-1)
Cc1cccc(S(=O)(=O)Nc2nc3ccccc3nc2Nc2cccc(C(=O)O)c2)c1	none
COc1ccc(N(C)C(=O)Cc2c(C(=O)O)[nH]c3ccccc23)cc1	none
C=CCN(C)C(C#Cc1ccccc1)c1ccccc1C(F)(F)F (stereo not given)	none (no result: DAX1 inh-1, DAX1 inh-2, SMARCA2 act)
Cc1ccccc1CN1CCCCC(NC(=O)Cc2cccs2)C1=O (stereo not given)	none (no result: DAX1 inh-1)
O=C(NC(=S)NCc1ccccc1)c1cccnc1	ssDAF-12 act 1.0
O=C(NCc1ccccc1Cl)C1CCN(C(=O)c2ccc(F)cc2)CC1	none
CC(=O)Nc1ccc(-c2csc(Nc3cc(C)ccn3)n2)cc1	none
CCN(C(=O)[C@@H](C)[C@@H](O)c1ccc(Cl)cc1)c1ccccc1	none (no result: DAX1 inh-1)
Cc1nc2sc(C(=O)NCc3nccs3)c(N)c2c(C)c1Cl	none (no result: DAX1 inh-1)
Cc1c2ccccc2nc2c(F)c(N(C)C)c(F)c(F)c12	hcDAF-12 act 5.8
CC(=O)Nc1ccc(O)c(-c2nc3ccccc3s2)c1	hgDAF-12 ag 14
CN(CC(=O)NCc1ccccc1Cl)S(=O)(=O)c1ccc2c(c1)n(C)c(=O)c(=O)n2C	hcDAF-12 act 5.6
CC(=O)Nc1ccc(C=NNc2ccc([N+](=O)[O-])cc2S(=O)(=O)Nc2ccccc2C(=O)O)cc1	DAX1 inh-2 3.9
CC1CCC2(CC1)CCN(CCCOC(=O)Nc1cccc(C(F)(F)F)c1)C2=O (stereo not given)	none (no result: DAX1 inh-1)
Cc1cc(OCc2cc(C(=O)N(C)C3CCOC3)no2)cc(C)c1Cl (stereo not given)	hgDAF-12 ag 11
C[C@H]1CN(S(=O)(=O)C(C)(C)C)[C@@H](CCO)/C1=C\CCO	none (no result: DAX1 inh-1)
CCCCNc1cc(=O)n(C)c(=O)[nH]1	DAX1 inh-1 8.1
CCOc1cc(C(=S)N2CCOCC2)ccc1OC(=O)/C=C/c1ccc(OC)c(OC)c1	hgDAF-12 ag 10.8
O=C1NCCN1CCN1CCC(c2cn(-c3ccc(F)cc3)c3ccc(Cl)cc23)CC1	none (no result: DAX1 inh-1)
COCCn1c(SCC(=O)N2CC(=O)Nc3ccccc32)nc2ccccc21	hcDAF-12 act 5.8
COc1cc(/C=N/Nc2ccccn2)ccc1OCC(C)C	hgDAF-12 ag 10.5
Cc1n[nH]c(C)c1S(=O)(=O)NCCc1cccc(F)c1	none (no result: DAX1 inh-1)
C[N+](C)(C)CCNC(=O)c1ccccc1	DAX1 inh-2 4.1 (no result: DAX1 inh-1)
CN(Cc1cnccn1)C(=O)C1CCC(=O)N(CCc2ccccc2)C1 (stereo not given)	none
O=C(OCC#CCSc1nnc(-c2cccc3ccccc23)o1)c1ccc(Br)cc1	none
O=C(c1cc2cc(Cl)ccc2oc1=O)N1CCOCC1	none
O=C(COc1ccccc1)OCC(=O)c1c[nH]c2ccccc12	none
CCCCNc1c(-c2ccc(-c3cccc(Cl)c3)cc2)nc2ccccn12	hgDAF-12 ag 11.0!
Cc1occc1-c1nnc(SCCNCCO)o1	hgDAF-12 ag 13
COc1ccc(-c2nc(SC)n(S(=O)(=O)c3ccccc3)n2)cc1	ssDAF-12 act 1.0
Nc1c2c(nc3ccccc13)CCCC2=O	hcDAF-12 act 6.5
COc1cc(N2CCCC2)c(OC)cc1/C=C(/C#N)c1ccc(F)cc1	none
C[C@@H]1CN([C@@H](C)COC(=O)C(C)(C)C)C(=O)c2cc(NC(=O)Nc3ccccc3)ccc2O[C@@H](C)CCCCO[C@H]1CN(C)S(=O)(=O)c1ccc(F)cc1	none (no result: DAX1 inh-1, DAX1 inh-2, SMARCA2 act)
N=c1oc2ccccc2cc1C(=O)Nc1ccccc1	hcDAF-12 act 5.9, hgDAF-12 ag 12.9
CN(CC(=O)Nc1ccc(F)cc1)C(=O)CSc1nncs1	DAX1 inh-2 3.9
Cc1cccc(N2CCN(C(=O)c3cc(S(=O)(=O)N(C)C)ccc3Cl)CC2)c1C	none (no result: DAX1 inh-1, DAX1 inh-2, SMARCA2 act)
O=C(CSCC(=O)N1CCCCC1)OCC(=O)c1c[nH]c2ccccc12	ssDAF-12 act 1.3
Cc1cc(C(=O)COC(=O)c2ccc(Cl)c(S(N)(=O)=O)c2)c(C)n1CC1CCCO1 (stereo not given)	DAX1 inh-1 4.6
COc1ccc(-c2nc3nc(C)cc(C)n3n2)cc1	hcDAF-12 act 5.7
CCCCNc1c(-c2cccc(SC3CCCCC3)c2)nc2ccc(Cl)cn12	none
C/C(=N\OC(=O)c1ccc(F)cc1)c1nccs1	ssDAF-12 act 1.1
O=C(Nc1ccccc1Br)c1cc(=O)c2ccccc2o1	hgDAF-12 ag 10.9
O=C(CCc1ccccc1)N[C@H]1[C@H](OC(=O)c2ccco2)CCC[C@]12C(=O)N(Cc1ccccc1)c1ccccc12	none (no result: DAX1 inh-1)
COc1cccc(/C=N/NC(=O)c2c(C)nc3ccc(Br)cn23)c1	DAX1 inh-1 6.4
c1ccc(CN=C2NN=C(c3ccccc3)CS2)cc1	none
COc1ccc2nc(NNC(=O)C3COc4ccccc4O3)sc2c1 (stereo not given)	hcDAF-12 act 6.2, ssDAF-12 act 1.3
CCCCNC(=O)C[C@H]1C[C@@]2(C(=O)OC)C(=C[C@H](COCc3ccccc3)O[C@@H]2C)N(Cc2ccco2)C1=O	none (no result: DAX1 inh-1)
COc1ccccc1NC(=O)c1ccc2[nH]c(C)c(C)c2c1	hgDAF-12 ag 10
CCOC(=O)c1c(C)oc2c1c(C=NCc1ccccn1)c(O)c1ccccc12	none
CC(=O)Nc1ccc(NCc2cccs2)cc1	DAX1 inh-1 4.3
CCCCNC(=O)C[C@H]1C[C@@]2(C(=O)OC)C(=C[C@H](C3CCCC3)O[C@@H]2C)N(Cc2cccc3ccccc23)C1=O	none (no result: DAX1 inh-1)
COc1ccc(NC(=O)COC(=O)c2ccc(Cl)c(S(N)(=O)=O)c2)c([N+](=O)[O-])c1	DAX1 inh-1 5.0
O=C(N[C@H](C(=O)O)c1ccccc1)C1CCC(Cn2cnc3ccccc3c2=O)CC1 (stereo not given in full)	DAX1 inh-1 4.6
Cc1ccccc1C(=O)N/N=C1/SCC(=O)N1Cc1ccccc1	ssDAF-12 act 15.5
CCC(C)c1ccc(S(=O)(=O)N2CCN(C(=O)CN3C(=O)NC(C)(C4CC4)C3=O)CC2)cc1 (stereo not given)	none
COc1ccc2oc(=O)c(C(=O)Nc3ccccc3C)cc2c1	hgDAF-12 ag 12
O=C(NC1CCCCN(Cc2ccc(OC(F)(F)F)cc2)C1=O)c1ccc(F)c(F)c1 (stereo not given)	none (no result: DAX1 inh-1)
COc1cccc(NC(=O)c2cnc(SC)nc2)c1	ssDAF-12 act 1.3
CCOC(=O)[C@@]12CCCC3=C1N(CCC3)C(=O)[C@H]2CC(=O)NCc1cccs1	none (no result: DAX1 inh-1)
Cc1ccc(-c2c(C(=O)NC3CCCC3)oc(=O)c3ccccc23)cc1	none (no result: DAX1 inh-1)
O=C(Nc1ccc2c(c1)CCC2)c1ccc(Br)o1	hcDAF-12 act 5.8, hgDAF-12 ag 13
